Reference: PubChem BioAssay (Tox21)
Several values for one entry are separate records, joined by “and”; a condition that tells them apart may be missing. Identical values can stand only once. Results filed as inconclusive are left out. The source holds several records for some structures; these can differ, active in one and inactive in another. Activity calls are given as the source filed them. Unless noted, calls follow the shape of the dose curve; as a rule, active = well fitted curve in the direction sought with a large enough effect in the repeat runs; inconclusive = weak or mixed curves; inactive = no such curve, though single readings can be large; an effect the other way counts as inactive or inconclusive.

How the values were obtained:
[1] = qHTS assay to identify aromatase inhibitors - cell viability counter screen (AID 743084); settings: MCF-7 aro ERE viability, CellTiter-Fluor, 24 h; series mostly up to 70.3 µM;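 also: cells stimulated with testosterone during compound exposure; nearly all actives have a fitted effect of over 55% in size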; also: potency is read from the fitted curve at half-maximal effect
[2] = biological target: Aryl hydrocarbon receptor (Homo sapiens) (UniProt P35869); assay: qHTS assay to identify small molecule that activate the aryl hydrocarbon receptor (AhR) signaling pathway (AID 743085); settings: HepG2 AhR-luc (HG2L7.5c1), luciferase, 24 h; series mostly up to 70.3 µM; also: nearly all actives have a fitted effect of over 15% in size; also: potency is read from the fitted curve at half-maximal effect;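 as to activation: HG2L7.5c1 human HepG2 liver cells with stably integrated DRE-driven firefly reporter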
Aryl hydrocarbon receptor (Homo sapiens), sequence (P35869 whole entry, looked up): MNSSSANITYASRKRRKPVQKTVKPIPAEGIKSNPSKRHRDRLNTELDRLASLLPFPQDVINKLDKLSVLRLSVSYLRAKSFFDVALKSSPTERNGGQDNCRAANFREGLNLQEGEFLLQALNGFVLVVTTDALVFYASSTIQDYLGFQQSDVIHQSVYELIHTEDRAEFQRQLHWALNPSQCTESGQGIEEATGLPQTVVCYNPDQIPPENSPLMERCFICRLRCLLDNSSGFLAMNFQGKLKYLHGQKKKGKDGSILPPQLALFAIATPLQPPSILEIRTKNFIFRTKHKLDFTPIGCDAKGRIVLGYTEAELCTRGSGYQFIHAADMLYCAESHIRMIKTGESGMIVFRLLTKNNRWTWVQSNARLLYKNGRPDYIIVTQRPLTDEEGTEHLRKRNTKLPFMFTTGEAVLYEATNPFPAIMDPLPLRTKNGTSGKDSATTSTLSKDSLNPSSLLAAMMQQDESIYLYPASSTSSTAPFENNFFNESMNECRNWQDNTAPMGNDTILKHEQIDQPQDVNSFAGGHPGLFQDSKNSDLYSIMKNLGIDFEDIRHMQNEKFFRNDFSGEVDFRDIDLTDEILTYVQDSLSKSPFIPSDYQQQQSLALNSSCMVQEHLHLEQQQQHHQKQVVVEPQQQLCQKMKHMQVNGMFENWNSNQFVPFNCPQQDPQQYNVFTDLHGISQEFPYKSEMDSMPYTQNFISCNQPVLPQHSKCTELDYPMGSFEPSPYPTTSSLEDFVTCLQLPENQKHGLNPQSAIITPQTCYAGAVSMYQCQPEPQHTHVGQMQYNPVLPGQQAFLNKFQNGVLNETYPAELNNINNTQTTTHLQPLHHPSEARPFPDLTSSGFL
How it was run: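 24 h compound exposure, 37C, HepG2-derived HG2L7.5c1 cells with DRE-responsive luciferase. Readouts: fluorescence viability, then luminescence at room temperature after 30 min.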

[3] = biological target: Peroxisome proliferator-activated receptor gamma (Homo sapiens) (UniProt P37231); assay: qHTS assay to identify small molecule agonists of the peroxisome proliferator-activated receptor gamma (PPARg) signaling pathway (AID 743094; active = well fitted activation curve with a large enough effect in the signal ratio in the repeat runs, not every such curve was filed as active; the % refers to the signal ratio); settings: HEK293H PPARg-UAS-bla, beta-lactamase FRET ratio, 17 h; series mostly up to 57 µM
Peroxisome proliferator-activated receptor gamma (Homo sapiens), sequence (P37231 whole entry, looked up): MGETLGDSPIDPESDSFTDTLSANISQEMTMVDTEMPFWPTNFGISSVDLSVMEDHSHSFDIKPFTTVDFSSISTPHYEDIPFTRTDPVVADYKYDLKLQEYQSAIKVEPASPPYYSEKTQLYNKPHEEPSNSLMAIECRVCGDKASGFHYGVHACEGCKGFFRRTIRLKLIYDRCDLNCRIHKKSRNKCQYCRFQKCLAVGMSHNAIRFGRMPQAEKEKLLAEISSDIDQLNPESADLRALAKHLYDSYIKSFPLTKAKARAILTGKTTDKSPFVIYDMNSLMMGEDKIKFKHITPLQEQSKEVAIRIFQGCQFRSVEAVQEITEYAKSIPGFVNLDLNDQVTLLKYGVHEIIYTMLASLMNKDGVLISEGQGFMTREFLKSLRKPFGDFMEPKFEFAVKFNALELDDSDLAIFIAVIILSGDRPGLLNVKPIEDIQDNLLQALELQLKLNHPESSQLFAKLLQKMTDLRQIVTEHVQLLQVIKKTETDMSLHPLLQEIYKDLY
How it was run: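 Agonism was assessed in a beta-lactamase reporter system, HEK293H cells with a stably integrated UAS-bla construct under PPARg control; the 17 h treatment at 37C preceded a 1 h room-temperature FRET substrate read.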

[4] = biological target: Peroxisome proliferator-activated receptor gamma (Homo sapiens) (UniProt P37231); assay: qHTS assay to identify small molecule antagonists of the peroxisome proliferator-activated receptor gamma (PPARg) signaling pathway (AID 743191; calls by dose curve; also: nearly all actives have a fitted effect of over 30% in size; also: potency is read from the fitted curve at half-maximal effect); settings: HEK293H PPARg-UAS-bla, beta-lactamase ratio, antagonist, 17 h; series mostly up to 62.6 µM
How it was run: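 GeneBLAzer PPARg UAS-bla HEK293H cells carrying a UAS-driven beta-lactamase reporter were plated at 3000 cells/well, preincubated 5 h at 37C, then given compound for 17 h at 37C; LiveBLAzer B/G FRET substrate was read after 1 h at room temperature.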

[5] = qHTS assay for small molecule agonists of the antioxidant response element (ARE) signaling pathway (AID 743202; active = well fitted activation curve with a large enough effect in the signal ratio in the repeat runs, not every such curve was filed as active; the % refers to the signal ratio; also: potency is read from the fitted curve at half-maximal effect); settings: HepG2 ARE-bla reporter, beta-lactamase FRET, 16 h; series mostly up to 73.3 µM
How it was run: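 Following a 16 h, 37 C exposure of reporter HepG2 cells (ARE-driven beta-lactamase, 2,000 cells/well) to compounds, FRET substrate was applied for 2 h at room temperature and fluorescence intensity recorded.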

[6] = qHTS assay for small molecule agonists of the antioxidant response element (ARE) signaling pathway - cell viability counter screen (AID 743203; calls by dose curve; also: nearly all actives have a fitted effect of over 55% in size; also: potency is read from the fitted curve at half-maximal effect); settings: ARE-bla HepG2 viability, CellTiter-Glo luminescence, 16 h; series mostly up to 73.3 µM
How it was run: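 ATP content via CellTiter-Glo luminescence served as the viability measure. Cells: ARE-bla HepG2, 2,000 per well. Exposure: 16 hrs, 37C/5% CO2.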

[7] = qHTS assay for small molecule activators of the heat shock response signaling pathway - cell viability counter screen (AID 743209); settings: HSE-bla HeLa viability, CellTiter-Glo luminescence, 5 h; series mostly up to 62.6 µM; also: nearly all actives have a fitted effect of over 50% in size; also: potency is read from the fitted curve at half-maximal effect
How it was run: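 Compounds dissolved in DMSO were added to overnight-plated HSE-bla HeLa cells and left 5 h at 37 C. Cell viability was quantified by luminescence using CellTiter-Glo.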

[8] = qHTS assay for small molecule activators of the heat shock response signaling pathway (AID 743210; active = well fitted activation curve with a large enough effect in the signal ratio in the repeat runs, with a control signal flat, not every such curve was filed as active; the % refers to the signal ratio; also: potency is read from the fitted curve at half-maximal effect); settings: HeLa HSE-bla reporter, beta-lactamase ratio, 5 h; series mostly up to 62.6 µM
How it was run: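 Heat shock element–beta-lactamase HeLa reporter cells; qHTS with compounds for 5 h at 37 C; detection by FRET substrate fluorescence after 2.5 h at RT.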

[9] = qHTS assay to identify small molecule that activate the aryl hydrocarbon receptor (AhR) signaling pathway - cell viability counter screen (AID 743086); settings: HepG2-AhR-luc viability, CellTiter-Fluor, 24 h; series mostly up to 70.3 µM;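 also: HepG2 liver cells carrying the AhR DRE luciferase reporter; nearly all actives have a fitted effect of over 45% in size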
How it was run: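 HepG2-AhR-luc (HG2L7.5c1) cells, 4000/well, were preincubated 5 h at 37C, exposed to compound in qHTS format for 24 hr at 37C, then given CellTiter-Fluor for 30 min; viability was read as fluorescence in the reporter wells.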

[10] = qHTS assay to identify small molecule antagonists of the peroxisome proliferator-activated receptor gamma (PPARg) signaling pathway - cell viability counter screen (AID 743194); settings: PPARg-bla HEK293H viability, CellTiter-Glo luminescence, 17 h; Potency: co-treated with 50 nM rosiglitazone unless noted; series mostly up to 62.6 µM; also: nearly all actives have a fitted effect of over 55% in size; also: potency is read from the fitted curve at half-maximal effect
How it was run: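 PPARg-UAS-bla HEK293H cells were plated, rested 5 h at 37 C, then treated with compounds plus rosiglitazone (50 nM final) for 17 h at 37 C; viability was then read by CellTiter-Glo luminescence after 30 min at room temperature.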

Measured: Potency

Nc1cccnc1
not listed: [9] | [10]
inactive: all other assays above

Nc1ccc(-c2ccccc2)cc1
inactive and 27.3 µM (active): [5]
active: [2] 9.69 µM
not listed: [3] | [4]
inactive: all other assays above

C#CCOS(=O)OC1CCCCC1Oc1ccc(C(C)(C)C)cc1 (stereo not given)
active: [1] 21.7 µM and 6.86 µM | [4] 43.6 µM | [5] 970 nM and 1.72 µM
not listed: [3] | [10]
inactive: all other assays above

CCN(N=O)C(N)=O
not listed: [9]
inactive: all other assays above

c1nc[nH]n1
not listed: [9]
inactive: all other assays above

COC(=O)c1sccc1S(=O)(=O)NC(=O)Nc1nc(C)nc(OC)n1
not listed: [9] | [10]
inactive: all other assays above

O=C(O)C(F)(F)C(F)(F)C(F)(F)C(F)(F)C(F)(F)C(F)(F)C(F)(F)F
active: [5] 27.3 µM and 21.6 µM
inactive: [1] | [2] | [9] | [6] | [7]

S=C1NCCN1
not listed: [3] | [4] | [10]
inactive: all other assays above

C=C(C)[C@H]1Cc2c(ccc3c2O[C@@H]2COc4cc(OC)c(OC)cc4[C@@H]2C3=O)O1
inactive: [2] | [3] | [7] | [8]
active: [1] 34.8 µM and 34.4 µM | [4] 13.3 µM | [5] 0.0077 µM | [6] 15.6 µM and 3.86 µM and 3.76 µM

N#CC(Br)Br
active: [5] 34.2 µM
not listed: [9]
inactive: all other assays above

CNC(=O)Oc1cccc2c1OC(C)(C)O2
not listed: [5] | [9]
inactive: all other assays above

CNC(=O)N(C)c1nnc(C(C)(C)C)s1
not listed: [9] | [10]
inactive: all other assays above

CCN(CC)C(=O)/C(Cl)=C(\C)OP(=O)(OC)OC
not listed: [4] | [10]
inactive: all other assays above

Oc1c(Cl)c(Cl)c(Cl)c(Cl)c1Cl
inactive: [1] | [9] | [7] | [8]
active: [2] 3.37 µM | [4] 3.4 µM

CC(O)CCO (stereo not given)
not listed: [9] | [10]
inactive: all other assays above

CC1(C)C(C=C(Cl)Cl)C1C(=O)OC(C#N)c1cccc(Oc2ccccc2)c1 (stereo not given)
not listed: [5] | [9] | [10]
inactive: all other assays above

CCC(C)(C)c1ccc(O)cc1
not listed: [9]
inactive: all other assays above

C=C(C)C(=O)OCC1CO1 (stereo not given)
not listed: [9]
inactive: all other assays above

O=C1C=CC(=O)C=C1
not listed: [4] | [5] | [10]
inactive: all other assays above

CCOP(=S)(OCC)O/N=C(\C#N)c1ccccc1
active: [2] 10.6 µM and 21.7 µM
not listed: [9] | [10]
inactive: all other assays above

O=C(NC(=O)c1c(F)cccc1F)Nc1ccc(Cl)cc1
active: [2] 97.1 nM and 611 nM
not listed: [9]
inactive: all other assays above

COc1ccc(C=O)cc1
not listed: [9]
inactive: all other assays above

Nc1ccncc1
not listed: [3] | [4] | [8]
inactive: all other assays above

CC(C)NC(C)C
not listed: [8] | [9]
inactive: all other assays above

C[C@]12CCC(=O)C[C@@H]1CC[C@@H]1[C@@H]2CC[C@]2(C)[C@@H](O)CC[C@@H]12
active: [5] 27 µM
not listed: [3] | [4] | [10]
inactive: all other assays above

O=P(Oc1ccccc1)(Oc1ccccc1)Oc1ccccc1
not listed: [4] | [10]
inactive: all other assays above

C#C[C@]1(O)CC[C@H]2[C@@H]3CCC4=CC(=O)CC[C@]4(C)[C@H]3CC[C@@]21C
not listed: [4]
inactive: all other assays above

O=S(=O)(Oc1ccc(Cl)cc1)c1ccc(Cl)cc1
not listed: [9] | [10]
inactive: all other assays above

O=[N+]([O-])c1ccc(O)c([N+](=O)[O-])c1
active: [1] 54.7 µM | [2] 24.4 µM | [5] 48.8 µM
not listed: [9]
inactive: all other assays above

CCC(CC)Nc1c([N+](=O)[O-])cc(C)c(C)c1[N+](=O)[O-]
not listed: [9]
inactive: all other assays above

c1ccc(-c2cccc(-c3ccccc3)c2)cc1
inactive and 61.1 µM (active): [2]
not listed: [9] | [10]
inactive: all other assays above

O=C(CCl)c1ccccc1
inactive: [2] | [10] | [6]
inactive and 24.5 µM (active): [7]
inactive and 61.1 µM (active): [1]

N#Cc1cc(Br)c(O)c(Br)c1
active: [4] 54.9 µM and 21.1 µM
not listed: [2] | [5] | [10]
inactive: all other assays above

CCC(C)(c1ccc(O)cc1)c1ccc(O)cc1
active: [4] 30.9 µM and 38.9 µM
inactive: [1] | [2] | [6] | [7]

Brc1ccc(Oc2cc(Br)c(Br)cc2Br)c(Br)c1
inactive: [1] | [2] | [3] | [5] | [7] | [8]

C1=Cc2cccc3cccc1c23
not listed: [2] | [5] | [10]
inactive: all other assays above

CN(C)c1ccc(C(=O)c2ccc(N(C)C)cc2)cc1
active: [2] 428 nM and 3.86 µM
inactive: [1] | [10] | [6] | [7] | [8]

c1cc(OCC2CO2)ccc1Cc1ccc(OCC2CO2)cc1 (stereo not given)
active: [5] 61.4 µM and 61.1 µM
inactive: [9] | [6] | [7]

CCc1cccc(CC)c1N(COC)C(=O)CCl
active: [5] 4.19 µM and 4.86 µM
inactive: [2] | [6] | [7]

NNC(=S)NN
active: [8] 1.79 µM and 4.36 µM
not listed: [2] | [10]
inactive: all other assays above

Cc1ccc2c(c1N)C(=O)c1ccccc1C2=O
active: [1] 43.3 µM | [2] 3.03 µM and 4.33 µM
inactive: [3] | [10] | [6] | [7] | [8]

C=CCc1ccc2c(c1)OCO2
not listed: [2] | [4] | [10]
inactive: all other assays above

O=C(Nc1ccc(Br)cc1)c1cc(Br)cc(Br)c1O
active: [2] 5.31 µM and 3.42 µM and 3.06 µM | [10] 488 nM and 245 nM and 3.76 µM | [6] 34.2 µM and 9.69 µM and 13.3 µM
inactive: [1] | [3]

CC(C)(c1cc(Cl)c(O)c(Cl)c1)c1cc(Cl)c(O)c(Cl)c1
active: [5] 15.4 µM and 19.3 µM
inactive: [1] | [2] | [7]

N[C@@H](Cc1ccc(N(CCCl)CCCl)cc1)C(=O)O
not listed: [1]
inactive: all other assays above

O=Cc1ccco1
not listed: [3] | [4] | [9]
inactive: all other assays above

Cc1ccc(N)c(N)c1
inactive: [9] | [10] | [6] | [7]
active: [5] 8.66 µM and 10.9 µM

Nc1ccc(Cl)cc1N
active: [2] 11.3 µM and 13.7 µM
inactive: [1] | [3] | [10] | [7]
inactive and 6.11 µM (active): [6]

CCOc1cc(C=O)ccc1O
inactive: [9] | [10] | [5] | [6] | [7] | [8]

COc1ccc(C(CN(C)C)C2(O)CCCCC2)cc1 (stereo not given)
not listed: [2]
inactive: all other assays above

N#CCCCl
inactive: [9] | [10] | [5] | [6] | [7] | [8]

CC(C)c1ccc(CO)cc1
not listed: [2] | [4]
inactive: all other assays above

c1ccc(NNc2ccccc2)cc1
inactive: [10] | [5] | [6] | [7] | [8]

COP(=S)(OC)Oc1cc(Cl)c(Cl)cc1Cl
inactive and 30.4 µM (active): [2]
not listed: [4] | [9]
inactive: all other assays above

CCCCCCCCC(=O)NCc1ccc(O)c(OC)c1
not listed: [2] | [10]
inactive: all other assays above

CC(C)=CC1C(C(=O)OCc2coc(Cc3ccccc3)c2)C1(C)C (stereo not given)
active: [5] 54.5 µM and 30.6 µM
inactive: [1] | [2] | [6] | [7]

Oc1cc(Cl)ccc1Oc1ccc(Cl)cc1Cl
inactive and 22.2 µM (active): [1]
active: [6] 27.9 µM | [7] 30.7 µM and 29.8 µM
inactive: [3]
inactive and 21 µM (active): [2]

CCC(C)c1ccc(O)cc1 (stereo not given)
inactive: [5] | [6] | [7] | [8]
